Only a selection was taken, and hits are over-represented in it overall.
TbREL1 primary: TbREL1 inhibition, primary screen; P86926; TbREL1 RNA ligation, FRET fluorescence; inhibition, % at 9.66 µM; hit rate 0.49% among 89,000;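 active = inhibition above the mean inhibition across all screened compounds plus 3 SD, cut at about 11% in these data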
Target sequence (P86926 whole entry, looked up): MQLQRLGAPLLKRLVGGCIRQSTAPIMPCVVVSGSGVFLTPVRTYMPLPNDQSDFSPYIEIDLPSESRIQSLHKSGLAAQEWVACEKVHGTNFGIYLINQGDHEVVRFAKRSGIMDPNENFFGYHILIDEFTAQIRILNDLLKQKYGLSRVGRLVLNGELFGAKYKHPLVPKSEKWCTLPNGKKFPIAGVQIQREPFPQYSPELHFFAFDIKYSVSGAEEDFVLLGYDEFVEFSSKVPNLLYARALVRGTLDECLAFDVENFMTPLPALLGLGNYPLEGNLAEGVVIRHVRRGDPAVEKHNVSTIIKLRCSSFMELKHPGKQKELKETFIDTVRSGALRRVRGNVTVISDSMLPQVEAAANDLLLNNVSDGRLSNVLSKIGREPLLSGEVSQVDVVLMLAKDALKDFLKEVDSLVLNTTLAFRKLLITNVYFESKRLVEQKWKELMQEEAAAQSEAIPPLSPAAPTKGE
TbREL1 confirm: TbREL1 inhibition, confirmation; TbREL1 RNA ligation, FRET fluorescence; shares compounds with TbREL1 primary; inhibition, % at 9.66 µM; AID 1117282; hit rate 37% among 390;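 active = mean inhibition across replicates above a set limit taken from the earlier primary screen, cut at about 11% in these data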
Large screens that a line does not name were inactive (follow-up assays come after a bar, where shown).

CC(=O)OC1N=C(c2ccccc2Cl)c2cc(Br)ccc2N(C)C1=O (stereo not given)	none
Cc1nc2c(=O)n(C)c(=O)nc-2n(C)n1	TbREL1 primary 64 | TbREL1 confirm 89
Nc1c(C(=O)OCC2CCCO2)c2nc3ccccc3nc2n1Cc1cccs1 (stereo not given)	none
O=P1(Oc2ccccc2)OCCCS1 (stereo not given)	none
Oc1ccccc1-[n+]1c(-c2ccccc2)cc(-c2ccccc2)cc1-c1ccccc1	none
COc1ccc(C(=O)C2CCCN(Cc3ccc(F)cc3F)C2)cc1F (stereo not given)	none
O=C(CCCCCn1c(=S)[nH]c2ccccc2c1=O)N1CCC2(CC1)OCCO2	none
Nc1c(C(=O)NC2CCCC2)c2nc3ccccc3nc2n1CC1CCCO1 (stereo not given)	TbREL1 primary 27 | TbREL1 confirm 12
O=C(Cn1ccc2ccccc2c1=O)NCC(=O)N1CCC2(CC1)OCCO2	TbREL1 primary 11
O=c1[nH]c2ccccc2n1C1CCN(C(c2ccccc2OC(F)(F)F)c2nnnn2Cc2ccccc2)CC1 (stereo not given)	none
CS(=O)(=O)CCN1CC2CCCC(C2)C1	none
COCCCn1c(N)c(C(=O)OCCOC)c2nc3ccccc3nc21	none
COC(=O)C1=C(c2ccccc2)C[C@@H]2CC[C@H]1N2C(=O)NCCS(C)=O (stereo not given in full)	none
O=C(Nc1ccccc1)N1Cc2ccccc2-n2nncc2C1	none
O=C(NC1CC2CCCC(C1)N2)c1ccccc1 (stereo not given)	none
COCCOC(=O)c1c(N)n(Cc2ccc(OC)cc2)c2nc3ccccc3nc12	none
CCOC(=O)[C@]12Cc3ccccc3[C@H]1N(Cc1ccccc1)C(=O)c1cc(F)c(F)cc12	none
CCN(c1ccc(C(O)(C(=O)OC)C(F)(F)F)cc1)S(=O)(=O)c1ccc(C)cc1 (stereo not given)	none
COC(=O)C1=C(c2ccc(-c3ccccc3)c(F)c2)C[C@@H]2CC[C@H]1N2C(=O)NCC1CC1	none
C=C(C=O)CC1CC(O)[C@]2(C)OC3CC4OC5C[C@]6(C)O[C@]7(C)CCC8OC9C[C@]%10(C)OC%11C(C)=CC(=O)OC%11CC%10OC9C[C@@H](C)C8OC7CC6O[C@]5(C)C/C=C\C4OC3CC2O1 (stereo not given in full)	none
O=C1NC(=O)C(=Cc2ccc(-c3ccc(F)cc3O)o2)C(=O)N1	TbREL1 primary 16 | TbREL1 confirm 15
COC(=O)c1c(N)n(Cc2ccc(OC)cc2)c2nc3ccccc3nc12	none
CC(=O)N1N=C2C3CCN(CC3)C2C1c1ccc(Br)cc1 (stereo not given)	none
CCCOC(=O)c1ccc(-[n+]2c(-c3ccccc3)cc(-c3ccccc3)cc2-c2ccccc2)cc1	none
Nc1ccnn1C1CCNCC1	TbREL1 primary 23 | TbREL1 confirm inactive
Cc1cc(/C=C2\C(=O)NC(=O)N(Cc3ccco3)C2=O)c(C)n1-c1ccc(C(=O)O)cc1	TbREL1 primary 16 | TbREL1 confirm inactive
CSc1nc(C)c(Br)c(N2CC2)n1	none
COC(=O)C1=C(c2ccccc2)C[C@@H]2CC[C@H]1N2C(=O)N1CCC(C)CC1	none
CC(C)CCP(=O)(O)O	none
C[n+]1c(-c2ccccc2)cc(CCCCc2cc(-c3ccccc3)[n+](C)c(-c3ccccc3)c2)cc1-c1ccccc1	TbREL1 primary 13
CCCCNC(=O)c1c(N)n(CCCOC)c2nc3ccccc3nc12	TbREL1 primary 12 | TbREL1 confirm 34
CN1CCC(n2nccc2N)CC1	none
C=C1[C@@H](C)C2[C@H](Cc3ccccc3)NC(=O)[C@]23[C@H](OC(C)=O)/C=C/[C@@](C)(O)C(=O)[C@@H](C)C/C=C/[C@H]3[C@@H]1O (stereo not given in full)	none
Cc1ccc(-c2cc(-c3ccccc3)cc(-c3ccccc3)[n+]2-c2ccc(C(=O)O)cc2)cc1	none
Cc1cccc(C)c1-n1nnnc1C(C1CC1)N1CCC(n2c(=O)[nH]c3ccccc32)CC1 (stereo not given)	none
Brc1ccc(-[n+]2c(-c3ccccc3)cc(-c3ccccc3)cc2-c2ccccc2)cc1	TbREL1 primary 12 | TbREL1 confirm inactive
COC(=O)c1cccc(N=Cc2c(O)n(Cc3ccc(F)cc3)c(=O)[nH]c2=O)c1	none
COC(=O)C1=C(c2ccc(S(C)(=O)=O)cc2)C[C@@H]2CC[C@H]1N2C(=O)NCc1ccco1	none
O=C(CNCc1c(F)cccc1F)N1CCC2(CC1)OCCO2	none
CC1(C)N2CC3([N+](=O)[O-])CN1CC([N+](=O)[O-])(C2)C3	none
COC(=O)[C@@H]1C[C@@]1(C)[C@@H](NP(=O)(c1ccccc1)c1ccccc1)c1ccccc1	none
Cc1cc(/C=C2/C(=O)NC(=O)N(c3ccccc3)C2=O)c(C)n1-c1ccc(F)cc1	none
[O-]c1ccccc1-[n+]1c(-c2ccccc2)cc(-c2ccccc2)cc1-c1ccccc1	none
O=C(CN1CC(c2ccccc2)CC1=O)Nc1ccc(F)cc1 (stereo not given)	none
Cc1ccc(-n2c(C)cc(/C=C3/C(=O)NC(=O)N(Cc4ccco4)C3=O)c2C)cc1	none
